From PubChem BioAssay
ATXN2 expr inh = Primary qHTS for Inhibitors of ATXN expression; 360,000 tested, 0.72% active; AID 1745845, 2022; Potency, µM (doses to about 57 µM), without a hit: at the highest dose activity change, negative = inhibition, most hits filed as inhibitors; HEK-293 ATXN2-luciferase reporter, luminescence, 24 h; further: on the % scale 0 is the no-effect control and ±100 the full control effect; nearly all actives have a fitted effect of over 55% in size
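qHTS (up to 57 uM final) was run with 24 h compound exposure of reporter cells at 37 °C. Each well was multiplexed: SteadyGlo luminescence measured ATXN2-luciferase expression after a fluorogenic Gly-Phe-AFC viability readout (25 uM final).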
HepG2 tox = qHTS for Inhibitors of TGF-b: Cytotox Counterscreen | HepG2 CAGA-GFP viability, ATP luminescence, 18 h | AID 588856, 2011 | Potency, µM (doses to about 46.1 µM), for the others: at the highest dose activity change, negative = cytotoxicity, hits mostly cytotoxic | 410,000 tested, 0.76% active
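HepG2 CAGA-GFP cells (1000/well, DMEM with 1% FBS) received compound, then TGF-beta at 500 pg/mL final, and were incubated 18 hours at 37 degrees C. Viability was read by CellTiter-Glo luminescence. Media-only wells were set as complete cell-killing and DMSO as no toxicity.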
VP16 counter = VP16 counterscreen qHTS for inhibitors of ROR gamma transcriptional activity; Drosophila S2 Gal4-VP16 UAS-luciferase, luminescence, 20 h; Potency, µM (highest dose often 53.6 µM), without a hit: at the highest dose activity, negative = inhibition, actives largely listed as inhibitors; 310,000 tested, 3.5% active; AID 2546, 2010;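 further: Gal4-VP16 expression switched on by copper sulfate through the metallothionein promoter; on the % scale 0 is the no-effect control and ±100 the full control effect; nearly all actives have a fitted effect of over 50% in size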
RORg inh = qHTS for inhibitors of ROR gamma transcriptional activity; Potency, µM (highest dose often 53.6 µM), without a hit: at the highest dose activity change, negative = inhibition, usual class: inhibitors; Drosophila S2 Gal4-RORgamma UAS-luciferase reporter, 20 h; Nuclear receptor ROR-gamma (Mus musculus), P51450; AID 2551, 2010; 310,000 tested, 5.4% active; further: on the % scale 0 is the no-effect control and ±100 the full control effect; nearly all actives have a fitted effect of over 60% in size
Target sequence (P51450 whole entry, looked up, the tested form may be a part): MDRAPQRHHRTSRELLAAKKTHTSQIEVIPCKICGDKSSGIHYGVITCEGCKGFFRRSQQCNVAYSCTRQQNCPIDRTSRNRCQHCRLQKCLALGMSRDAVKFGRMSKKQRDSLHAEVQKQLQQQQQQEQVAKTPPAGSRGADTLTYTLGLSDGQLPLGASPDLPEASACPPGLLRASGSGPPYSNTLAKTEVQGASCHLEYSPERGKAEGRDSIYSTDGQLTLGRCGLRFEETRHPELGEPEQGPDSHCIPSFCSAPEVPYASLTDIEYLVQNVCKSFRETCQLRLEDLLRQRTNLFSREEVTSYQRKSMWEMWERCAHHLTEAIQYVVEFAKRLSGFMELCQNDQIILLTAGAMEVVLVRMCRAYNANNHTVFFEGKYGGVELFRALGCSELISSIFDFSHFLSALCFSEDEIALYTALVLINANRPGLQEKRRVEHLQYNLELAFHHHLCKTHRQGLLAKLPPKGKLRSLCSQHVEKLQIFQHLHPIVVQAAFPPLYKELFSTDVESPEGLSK
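A Gal4/UAS one-hybrid system in insect cells: metallothionein-promoter Gal4–ROR gamma fusion plus Photinus luciferase reporter. Copper sulfate 700 uM final, 20 hr ambient incubation, luminescent detection after 10 min with reagent.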
ATXN viability = Viability Counterscreen for Primary qHTS for Inhibitors of ATXN expression | S2 cells (HEK-293 line with an ATXN2-luciferase reporter) viability, CellTiter-Fluor protease fluorescence, 24 h | Potency, µM (top dose mostly 56.7 µM), usual class: cytotoxic | 400,000 tested, 0.49% active; further: nearly all actives have a fitted effect of over 40% in size
TGFb inhibitor = qHTS for Inhibitors of TGF-b | HepG2 CAGA-GFP TGF-b/SMAD3 reporter, GFP fluorescence, 18 h; TGF-beta stimulated, 500 pg/mL final | Potency, µM (highest dose often 46.1 µM), for the others: at the top dose activity, negative = inhibition, most hits filed as inhibitors | 410,000 tested, 1.2% active | AID 588855, 2011; further: on the % scale 0 is the no-effect control and ±100 the full control effect; nearly all actives have a fitted effect of over 65% in size
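Smad-responsive CAGA-GFP expression was quantified in HEPG2 cells exposed to compounds and 500 pg/mL final TGF-beta for 18 h at 37 degrees C; unstimulated wells defined full inhibition.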
* hit, by the source's call; i = inactive; u = inconclusive; x = not tested or not shown; [ ] = another dose, or the depositor's remark. In the library only some 6.3% were active in any assay of this set; here they are far more common. The call rests on the fitted dose curve; in most records, active means well fitted curve in the direction sought with a large enough effect; inconclusive means small, poorly fitted or top-dose-only effect, or another doubt; inactive means no such curve, though single readings can be large; an effect the other way counts as inactive or inconclusive. Potency means the concentration at half of the fitted maximal effect.

SMILES | ATXN2 expr inh | HepG2 tox | VP16 counter | RORg inh | ATXN viability | TGFb inhibitor
S=C(NCc1ccccn1)Nc1ccc(Cl)c(Cl)c1 | 7% | -25% | 5µM* | 2.5µM* | i | u
CCOc1ccc(CC(=O)NCc2cn3c(C)csc3n2)cc1 | 16% | -1% | 5% | 3% | i | -5%
CCCN(CC(=O)Nc1ccccc1C)C(=O)c1ccc2ccccc2n1 | -6% | 0% | x | x | u | -9%
c1ccc(CNc2nc3ccccc3[nH]2)cc1 | -34% | -11% | -21% | u | i | 0%
Cc1nc(NN)c2c3c(sc2n1)COC(C)(C)C3 | -7% | -30% | -21% | 13µM* | x | u
Cc1ccc(CNC(=S)Nc2cc(C)ccc2OC(F)F)cc1 | -10% | 0% | u | 4.5µM* | i | 12%
CCC1CN(CCC(=O)NC2CCOC(C)(C)C2)Cc2cc(OC)ccc2O1 (stereo not drawn) | x | x | x | x | i | x
COC(=O)c1ccc(/C=C2\SC(=S)N(CCCC(=O)NCCCN3CCOCC3)C2=O)cc1 | 17% | -61% | 1.8µM* | 2.2µM* | u | -22%
O=C(O)CSc1nnc(CSc2nc3ccccc3s2)n1-c1ccccc1 | -6% | -20% | 2% | -6% | u | -2%
O=C1C=CC2=C3c4cc(O)c(O)cc4C[C@@]3(O)COC2=C1 | x | x | -5% | -45% | x | x
Cc1ccc(S(=O)(=O)Nc2c(C)cc([N+](=O)[O-])cc2C)cc1 | -15% | -13% | x | x | i | -24%
CCOC(=O)c1c(-c2ccc(OC)cc2)csc1/N=C/C1C(=O)CCCC1=O | -15% | 16µM* | u | 3.2µM* | i | 37%
CCOC(=O)C1CCN(C(=O)c2cnn(-c3ccc(F)cc3)c2-n2cccc2)CC1 | -3% | -6% | x | x | i | 0%
COc1cccc(CNC(=O)C2CCN(S(=O)(=O)c3c(C)noc3/C=C/c3cccs3)CC2)c1 | x | -16% | x | x | x | u
Cc1cccc(CN2C(=O)c3ccccc3S(=O)(=O)c3ccc(C(=O)N4CCCC4)cc32)c1 | -17% | -32% | x | x | i | -16%
COc1cccc(-c2nnc3n2N=C(c2c(OC)cccc2OC)CS3)c1OC | x | x | 0% | 4% | x | x
CCN(CC)C(=O)Oc1c(Cl)cc(Cl)c2cccnc12 | -21% | 1% | -11% | 3% | i | -6%
COc1ccc(CCNC(=S)Nc2ccc(C)cc2C)cc1 | -14% | -19% | 7.1µM* | 4µM* | i | -12%
O=C1COc2ccc(C(=O)/C=C/c3ccccc3)cc2N1 | -1% | -15% | 3% | -38% | i | 8.9µM*
Cc1ccc(-c2nn3c(C)nnc3s2)cc1NC(=O)c1ccc(-c2ccc(Cl)cc2Cl)o1 | 8.9µM* | -55% | u | 30% | x | u
S=c1[nH]nc(CCc2ccc(Cl)cc2)o1 | 12% | 2% | u | 7.9µM* | i | 13%
COc1ccc(OC)c(C(=O)/C=C/c2cccnc2)c1 | u | -44% | 2.8µM* | 7.9µM* | x | u
COc1cc(NC(=O)c2cnc3c(-c4ccc(F)cc4)c(C)nn3c2C)cc(OC)c1 | x | -22% | x | x | x | u
O=C(Nc1ccc(N2CCOCC2)c(Cl)c1)c1ccc2c(c1)OCCO2 | 3% | 1% | u | 0.79µM* | i | 0%
CCN1/C(=C\C=C(C(C)=O)C(C)=O)Sc2ccccc21 | 18% | 9% | 13% | 10% | i | 68%
SMILES | ATXN2 expr inh | HepG2 tox | VP16 counter | RORg inh | ATXN viability | TGFb inhibitor
O=C(NNc1nc2c(F)cccc2s1)C1=COCCO1 | 23% | 9% | -28% | 11µM* | i | -2%
O=C(Nc1ccccc1)c1ccc(COc2ccccc2)cc1 | 18% | -6% | -2% | -1% | i | -9%
CCCNC(=O)CCn1nc(-c2ccc(C)cc2)c2ccccc2c1=O | 2% | -4% | 7% | 24% | i | u
COc1ccc2c(c1)cc(C(=O)N/N=C/c1c(O)c(C(=O)O)cc3ccccc13)n2C | -6% | 20% | 18µM* | 11µM* | x | 1%
C=C[C@@H](C)[C@](C)(O)c1ccccc1 | x | x | 4% | -12% | x | x
Cc1ccc(C)c(C(C)NC(=S)NCc2ccc(F)cc2)c1 (stereo not drawn) | u | -57% | 1.4µM* | 5µM* | i | u
Cc1ccc(C(=O)NNC(=O)CSc2nnc3c(n2)[nH]c2ccc(C)cc23)cc1 | u | -6% | 0% | 25% | u | 1%
O=[N+]([O-])c1cc(Cl)ccc1Nc1nc(Nc2ccc(Cl)cc2[N+](=O)[O-])nc(N2CCOCC2)n1 | x | -9% | x | x | x | 4%
Cc1cc(NC(=O)C2CCC2)n(-c2ccccn2)n1 | 10% | -17% | -3% | 13% | i | 14%
O=C(NCCN1C(=O)S/C(=C\c2ccc(Cl)c([N+](=O)[O-])c2)C1=O)C1=COCCO1 | u | 22µM* | x | x | x | 18µM*
CN1C(=O)CC(CC(=O)N2CCCCC2CCO)(c2cccc(F)c2)C1=O (stereo not drawn) | x | x | x | x | i | x
Cc1c(O)ccc(/C=N/Nc2nc(-c3cccnc3)nc3ccccc23)c1O | x | 6.3µM* | 18µM* | 4.5µM* | u | u
Cc1cc([N+](=O)[O-])ccc1NC(=S)NC(=O)Cc1ccccc1 | 3% | 9% | u | 22µM* | i | u
COc1ccc(NC(=O)CC2C(=O)N(c3ccc(F)cc3)C(=S)N2NC(=O)c2ccccc2)cc1 (stereo not drawn) | -23% | 7% | u | 13µM* | u | -8%
CSCCC(NC(=O)C1CCC(C)CC1)C(=O)OCC(=O)c1ccc(Cl)cc1 (stereo not drawn) | -17% | 1% | 4µM* | 7% | i | -3%
C[C@H]1CN([C@@H](C)CO)S(=O)(=O)c2ccc(Br)cc2O[C@H]1CN(C)Cc1ccccc1F | u | -60% | x | x | u | 16µM*
CN(C)c1nc(NCc2ccccc2)nc(N/N=C/c2ccc(Br)cc2)n1 | x | -18% | 13µM* | 2.8µM* | i | -27%
Cc1ccc(-n2cc(CN3CCC(CO)(Cc4cccc(C(F)(F)F)c4)CC3)cn2)cc1 | -34%[11.3 µM] | 11µM* | u | 18µM* | i | u
O[C@H]1C[C@H](c2ccccc2)N(Cc2cccs2)C[C@@H]1n1cc(-c2ccc(F)cc2)nn1 | 16µM* | 11µM* | x | x | 32µM* | u
Cc1ccc2c(=O)cc(C(=O)Nc3ccc(S(=O)(=O)Nc4nc(C)cc(C)n4)cc3)oc2c1 | -3% | -63% | x | x | i | -4%
COc1cc(=O)n2c(c1C(=O)N(C)Cc1nonc1C)CCN(Cc1c(F)cccc1F)CC2 | x | x | x | x | i | x
